# Active and inactive are the calls of the source.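 The calls were made as follows, unless noted: active = NADPH fluorescence slope more negative than the mean of all samples by about 3 SD, 99.7% confidence; inactive = the rest.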
# Assays:
# [1] = inhibitors of TNFa-induced NFkB p65 translocation, primary screen, imaging, HUVEC, MLSMR starter and 10KST1 sets (AID 438;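 active = inhibition above 20% together with a positive visual image hit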;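 also: compound added about 3h40 before a 20 min TNFalpha stimulation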;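 as to inhibition: signal is the nuclear over cytoplasmic p65 intensity ratio per well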); details: HUVEC TNFa-induced p65 nuclear translocation; cell count: measured here: nuclei count (cytotoxicity indicator), at 2.08 µM; inhibition: at 2 µM, stronger effect = higher value, 0% TNFa-plus-vehicle, 100% no-TNFa wells
# [2] = reduction of polyQ htt aggregates in cells – imaging, exon1htt(103Q)mCFP cells, high-content imaging, primary screen (AID 483;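 active = visual image review flags a hit and inhibition of aggregation exceeds 20%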;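 also: compound exposure lasted 3 days before fixation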;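 as to nuclei count: percent of the per-plate median nuclei count of sample wells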); details: exon1htt(103Q)mCFP cell line, aggregate imaging, at 2 µM; inhibition of aggregation: stronger effect = higher value; nuclei count: measured here: cell count, toxicity
# [3] = endothelial E-selectin expression blockers – imaging, HUVEC, immunofluorescence, MLSMR starter and 10KST1 sets, primary screen (AID 487;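 active = visually confirmed hit in the image check and inhibition above 20%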;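 as to inhibition: signal is fraction of cell area covered by stained E-selectin grains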;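 as to nuclei count: 100% = median nuclei count of all wells on the same plate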); details: HUVEC TNFalpha-induced E-selectin immunofluorescence imaging, at 2 µM; inhibition: stronger effect = higher value; nuclei count: measured here: cell number, toxicity
# [4] = target: Voltage-gated potassium channel subunit beta-2 (Rattus norvegicus) (UniProt P62483); assay: inhibitors of rat Kvbeta2 reductase activity – biochemical, NADPH fluorescence, primary screen (AID 622;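 active = fluorescence slope higher than the sample average by over 3 SD, cut at about -0.22 in these data, passing the limit was not always enough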;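 also: slope of raw intensity against log time taken from 70 to 1610 s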); details: recombinant KvBeta, 4-cyanobenzaldehyde reduction, at 10 µM, stronger effect = higher value
# Voltage-gated potassium channel subunit beta-2 (Rattus norvegicus), sequence (P62483 whole entry, looked up): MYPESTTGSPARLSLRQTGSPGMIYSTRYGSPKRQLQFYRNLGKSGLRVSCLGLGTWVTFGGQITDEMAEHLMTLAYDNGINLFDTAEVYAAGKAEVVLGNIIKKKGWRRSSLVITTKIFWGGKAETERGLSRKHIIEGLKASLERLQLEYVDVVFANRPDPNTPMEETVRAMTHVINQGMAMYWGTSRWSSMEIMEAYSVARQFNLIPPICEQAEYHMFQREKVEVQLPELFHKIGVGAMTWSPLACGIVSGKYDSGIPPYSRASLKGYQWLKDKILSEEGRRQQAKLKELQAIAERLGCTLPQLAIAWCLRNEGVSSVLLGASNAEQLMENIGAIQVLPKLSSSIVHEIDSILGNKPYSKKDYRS
# [5] = target: Voltage-gated potassium channel subunit beta-2 (Rattus norvegicus) (UniProt P62483); assay: enhancers of rat Kvbeta2 NADPH turnover – biochemical, NADPH fluorescence, primary screen (AID 623); details: Recombinant KvBeta, NADPH fluorescence decrease slope, 10 min; at 10 µM; stronger effect = lower value;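 also: fluorescence intensity change per second fitted from 20 to 320 s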
# [6] = target: Alpha-2C adrenergic receptor (Homo sapiens) (UniProt P18825); assay: compounds altering alpha2C-coupled GIRK flux – cell-based, HEK293 alpha2C/GIRK1/2, thallium flux, primary screen (AID 624;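 active = fluorescence slope after compound addition differing from the mean of all screened samples at 99.7% confidence, in either direction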;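 also: slope of fluorescence ratio to pre-addition baseline per second over 15 to 24 s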); details: thallium flux BTC fluorescence, at 10 µM, actives lie on both sides
# Alpha-2C adrenergic receptor (Homo sapiens), sequence (P18825 whole entry, looked up): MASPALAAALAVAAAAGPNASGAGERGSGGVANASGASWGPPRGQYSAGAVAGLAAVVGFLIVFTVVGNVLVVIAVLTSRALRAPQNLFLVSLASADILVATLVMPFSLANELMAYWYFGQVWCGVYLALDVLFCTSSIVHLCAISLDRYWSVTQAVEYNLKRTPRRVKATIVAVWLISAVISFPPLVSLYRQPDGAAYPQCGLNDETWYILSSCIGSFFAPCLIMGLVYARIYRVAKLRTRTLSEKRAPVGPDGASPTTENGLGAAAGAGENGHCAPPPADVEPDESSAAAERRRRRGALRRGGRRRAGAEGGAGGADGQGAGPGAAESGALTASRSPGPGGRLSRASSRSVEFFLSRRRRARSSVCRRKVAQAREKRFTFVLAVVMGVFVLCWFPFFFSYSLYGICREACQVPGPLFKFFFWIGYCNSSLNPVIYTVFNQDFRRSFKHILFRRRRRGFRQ
# [7] = blockers of RIG-like receptor reporter activation – cell-based, Sendai virus stimulus, luciferase, 10K MLSCN set, TLR/RLR signaling modifier project, primary screen (AID 602276;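 active = inhibition at or above 50% at 10 µM; inactive = inhibition below 50%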;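 also: firefly luciferase from ISG56 promoter only with Renilla not read in this screen; 0% = Sendai virus plus DMSO and 100% = medium plus DMSO without virus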); details: HEK293 RL24 IRF3 luciferase reporter, at 10 µM, stronger effect = higher value
# [8] = TLR3 IRF3 reporter activation blockers – cell-based, poly I:C stimulus, luciferase, 10K MLSCN set, primary screen (AID 602277;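 active = inhibition of the reporter signal at or above 50%; inactive = inhibition below 50%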); details: HEK293-TLR3 RL24 IRF3 luciferase reporter, at 10 µM, stronger effect = higher value
structure (smiles),measurement,setting,value
CN(CC(=O)N1CCCc2c1c(=O)oc1ccc(O)cc21)Cc1ccccc1,cell count,[1],418
same,inhibition,[1],5.7% (inactive)
same,inhibition of aggregation,[2],-21% (inactive)
same,nuclei count,[2],97.1%
same,inhibition,[3],-85.3% (inactive)
same,nuclei count,[3],117%
same,fluorescence slope,[4],-0.258 (inactive)
same,NADPH fluorescence slope,[5],-4.5e-05 (inactive)
same,slope,[6],0.00473 (inactive)
same,inhibition,[7],11.5% (inactive)
same,inhibition,[8],27.4% (inactive)
Cc1cccc(NC(=O)Cn2c(=O)n(C)c3ccccc32)c1,cell count,[1],350
same,inhibition,[1],-3.7% (inactive)
same,inhibition of aggregation,[2],2.6% (inactive)
same,nuclei count,[2],107%
same,inhibition,[3],-17.7% (inactive)
same,nuclei count,[3],107%
same,fluorescence slope,[4],-0.417 (inactive)
same,NADPH fluorescence slope,[5],9.1e-06 (inactive)
same,slope,[6],0.011 (inactive)
same,inhibition,[7],9.53% (inactive)
same,inhibition,[8],9.37% (inactive)
CCOCCCNC(=O)Cn1ncc2c(=O)oc3ccccc3c21,cell count,[1],651
same,inhibition,[1],-13.4% (inactive)
same,inhibition of aggregation,[2],-20.1% (inactive)
same,nuclei count,[2],98.5%
same,inhibition,[3],-32.1% (inactive)
same,nuclei count,[3],104%
same,fluorescence slope,[4],-0.586 (inactive)
same,NADPH fluorescence slope,[5],-1.8e-05 (inactive)
same,slope,[6],0.00598 (inactive)
same,inhibition,[7],5.54% (inactive)
same,inhibition,[8],30.9% (inactive)
CC1CCN(c2c(NCc3ccc(C(=O)N4c5ccccc5CC4C)cc3)c(=O)c2=O)CC1 (configuration not stated),cell count,[1],726
same,inhibition,[1],-5.7% (inactive)
same,inhibition of aggregation,[2],31.5% (inactive)
same,nuclei count,[2],104%
same,inhibition,[3],-38.2% (inactive)
same,nuclei count,[3],105%
same,fluorescence slope,[4],-0.572 (inactive)
same,NADPH fluorescence slope,[5],-3.6e-05 (inactive)
same,slope,[6],0.00643 (inactive)
same,inhibition,[7],21.8% (inactive)
same,inhibition,[8],45.8% (inactive)
COC(=O)c1ccc(CSc2nc3c(cnn3-c3ccc(F)cc3)c(=O)[nH]2)o1,cell count,[1],653
same,inhibition,[1],-12.7% (inactive)
same,inhibition of aggregation,[2],-1.4% (inactive)
same,nuclei count,[2],106%
same,inhibition,[3],-44.8% (inactive)
same,nuclei count,[3],113%
same,fluorescence slope,[4],-0.545 (inactive)
same,NADPH fluorescence slope,[5],5.2e-05 (inactive)
same,slope,[6],0.00536 (inactive)
same,inhibition,[7],-5.97% (inactive)
same,inhibition,[8],18.8% (inactive)
O=C(Nc1ncc(Cc2ccccc2)s1)C1CCCO1 (configuration not stated),cell count,[1],455
same,inhibition,[1],-3.3% (inactive)
same,inhibition of aggregation,[2],11% (inactive)
same,nuclei count,[2],109%
same,inhibition,[3],-1.5% (inactive)
same,nuclei count,[3],96.3%
same,fluorescence slope,[4],-0.563 (inactive)
same,NADPH fluorescence slope,[5],-1.3e-05 (inactive)
same,slope,[6],0.00728 (inactive)
same,inhibition,[7],-58.5% (inactive)
same,inhibition,[8],-150% (inactive)
CCOc1ccccc1C(=O)NCc1ccc2c(c1)OCO2,cell count,[1],414
same,inhibition,[1],1.1% (inactive)
same,inhibition of aggregation,[2],-12.2% (inactive)
same,nuclei count,[2],98.8%
same,inhibition,[3],-18.7% (inactive)
same,nuclei count,[3],94.7%
same,fluorescence slope,[4],-0.388 (inactive)
same,NADPH fluorescence slope,[5],-3.6e-05 (inactive)
same,slope,[6],0.00485 (inactive)
same,inhibition,[7],10.4% (inactive)
same,inhibition,[8],-6.17% (inactive)
COCc1[nH]nc2c1C(c1cc(OC)c(O)c(OC)c1)C(C#N)=C(N)O2 (configuration not stated),cell count,[1],397
same,inhibition,[1],-1.6% (inactive)
same,inhibition of aggregation,[2],-17% (inactive)
same,nuclei count,[2],115%
same,inhibition,[3],-26.1% (inactive)
same,nuclei count,[3],117%
same,fluorescence slope,[4],-0.502 (inactive)
same,NADPH fluorescence slope,[5],-4.1e-05 (inactive)
same,slope,[6],0.0049 (inactive)
same,inhibition,[7],17.4% (inactive)
same,inhibition,[8],21.1% (inactive)
CC1(C)CC(CCNC(=O)c2ccco2)CC(C)(C)N1,cell count,[1],387
same,inhibition,[1],2.3% (inactive)
same,inhibition of aggregation,[2],1.2% (inactive)
same,nuclei count,[2],86.4%
same,inhibition,[3],-91.3% (inactive)
same,nuclei count,[3],81.4%
same,fluorescence slope,[4],-0.473 (inactive)
same,NADPH fluorescence slope,[5],-1.8e-05 (inactive)
same,slope,[6],0.00616 (inactive)
same,inhibition,[7],12% (inactive)
same,inhibition,[8],12.3% (inactive)
Nc1nc(Nc2cccc3ccccc23)nc(C2CCCC2=O)n1 (configuration not stated),cell count,[1],349
same,inhibition,[1],1.8% (inactive)
same,inhibition of aggregation,[2],-7% (inactive)
same,nuclei count,[2],97.3%
same,inhibition,[3],-38.8% (inactive)
same,nuclei count,[3],109%
same,fluorescence slope,[4],-0.312 (inactive)
same,NADPH fluorescence slope,[5],-7e-05 (inactive)
same,slope,[6],0.00598 (inactive)
same,inhibition,[7],4.53% (inactive)
same,inhibition,[8],13.8% (inactive)
CCCCOC(=O)Cn1c(=O)oc2ccc(C)cc21,cell count,[1],741
same,inhibition,[1],-5.8% (inactive)
same,inhibition of aggregation,[2],3.3% (inactive)
same,nuclei count,[2],38%
same,inhibition,[3],-96.5% (inactive)
same,nuclei count,[3],109%
same,fluorescence slope,[4],-0.589 (inactive)
same,NADPH fluorescence slope,[5],-4.7e-05 (inactive)
same,slope,[6],0.00659 (inactive)
same,inhibition,[7],-5.21% (inactive)
same,inhibition,[8],7.21% (inactive)
Cc1nc(-c2cccc(N)c2)cs1,cell count,[1],726
same,inhibition,[1],-11% (inactive)
same,inhibition of aggregation,[2],-14.5% (inactive)
same,nuclei count,[2],77.8%
same,inhibition,[3],-35.4% (inactive)
same,nuclei count,[3],132%
same,fluorescence slope,[4],-0.514 (inactive)
same,NADPH fluorescence slope,[5],-1e-05 (inactive)
same,slope,[6],0.00706 (inactive)
same,inhibition,[7],-3.62% (inactive)
same,inhibition,[8],-15.1% (inactive)

# Reference: PubChem BioAssay
